In PubChem BioAssay (EPA / NIEHS):
Several values for one entry are separate records, joined by “and”; a condition that tells them apart may be missing. Equal values may be shown once. Inconclusive results are not listed. Some structures have more than one record in an assay (separate samples or runs), and their calls can disagree. Activity calls are given as the source filed them. The calls were made as follows: active = hit-call score of the fitted dose curve at least 0.9, where 1 is the maximum; inconclusive = response in the unintended direction; inactive = score below 0.9.

Legend:
[1] = target: chimpanzee Androgen Receptor (AR), AR (gene 747460) (UniProt O97775); experiment: NVS_NR_cAR: NovaScreen (NVS) Nuclear Receptor Binding Assay for chimpanzee Androgen Receptor (AR) (AID 2283346);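 also: radioligand displacement from AR measured by scintillation counting in a cell-free assay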
Outline: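 Cell-free competition binding with insect-cell (Sf9/Sf21) extracted chimpanzee AR; scintillation signal from lysate at 72 h. Screened in duplicate at 25 uM, then concentration-response for actives; fitting relative to DMSO.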

[2] = target: human Peroxisome Proliferator-activated Receptor alpha (PPARa), PPARA (gene 5465) (UniProt Q07869); experiment: NVS_NR_hPPARa: NovaScreen (NVS) Nuclear Receptor Binding Assay for human Peroxisome Proliferator-activated Receptor alpha (PPARa) (AID 2283359);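 also: activity means loss of TR-FRET signal versus DMSO baseline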
Outline: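 Chemicals were first screened in duplicate at 25 uM, and active ones were retested across concentration series. Binding was monitored by TR-FRET one hour after dosing, with decreased signal against DMSO counted as activity.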

PGR (gene 5241) = PGR (gene 5241) (UniProt P06401); experiment: NVS_NR_hPR: NovaScreen (NVS) Nuclear Receptor Binding Assay for human Progestron Receptor (PR) (AID 2283360);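 also: active means loss of bound radioligand signal versus DMSO baseline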
Outline: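 T47D-derived receptor preparation, cell-free, with tritiated or iodinated radioligand displacement measured by scintillation 18 h post-dosing. Single 25 uM duplicate screen, then concentration series; signal loss relative to DMSO.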

[3] = target: Glucocorticoid receptor (Homo sapiens) (UniProt P04150); experiment: NVS_NR_hGR: NovaScreen (NVS) Nuclear Receptor Binding Assay for human Glucocorticoid Receptor (GR) (AID 2283363);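 as to AC50: activity is loss of specific radioligand binding signal relative to DMSO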
Outline: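 Competitive displacement of a labelled ligand was measured on cell-free receptor preparations after 16 h exposure. Initial testing used 25 uM in duplicate with plate controls; confirmed actives went into concentration series.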

[4] = target: human Adenosine Transporter (Adot), SLC29A1 (gene 2030) (UniProt Q99808); experiment: NVS_TR_hAdoT: NovaScreen (NVS) Transporter Assay for human Adenosine Transporter (Adot) (AID 2283368)
Outline: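 U937-derived membranes, cell-free radioligand binding, filter scintillation 1 h after dosing. 25 uM duplicate screen; hits (e.g. 30% inhibition) run in concentration-response up to 50 uM; loss of signal versus DMSO.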

[5] = target: human Constitutive Androstane Receptor (CAR), NR1I3 (gene 9970) (UniProt Q14994); experiment: NVS_NR_hCAR_Antagonist: NovaScreen (NVS) Nuclear Receptor Binding Assay for human Constitutive Androstane Receptor Antagonism (CAR) (AID 2283344)
Outline: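 Cell-free TR-FRET binding read 1 h after dosing, antagonist mode; loss of signal versus DMSO baseline. Primary screen in duplicate at a single 25 uM; actives retested in concentration series.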

[6] = target: Estrogen receptor (Homo sapiens) (UniProt P03372); experiment: OT_ER_ERaERa_1440: Odyssey Thera (OT) 24-hour HEK293T Protein-Complementation Assay for Estrogen Receptor-alpha/-alpha Homodimer (AID 2283349);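 also: hits raise fluorescence above DMSO for agonists and antagonists alike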
Outline: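 Protein-fragment complementation between two human ERα ligand-binding domains (aa 310-547) in stably transfected HEK293T cells was monitored after 24 h treatment, using fluorescence intensity relative to vehicle controls.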

[7] = target: T1, Estrogen receptor (Homo sapiens) + Estrogen receptor beta (Homo sapiens) (UniProt P03372+Q92731); experiment: OT_ER_ERaERb_0480: Odyssey Thera (OT) 8-hour HEK293T Protein-Complementation Assay for Estrogen Receptor-alpha/-beta Heterodimer (AID 2283352)
Outline: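 Increase in mean fluorescence intensity, measured by laser scanning plate cytometry, reported ER-alpha/ER-beta LBD complementation in HEK293T cells after 8 h chemical exposure. DMSO served as baseline; basal signal is low, punctate and cytoplasmic.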

[8] = target: T1, Estrogen receptor (Homo sapiens) + Estrogen receptor beta (Homo sapiens); experiment: OT_ER_ERaERb_1440: Odyssey Thera (OT) 24-hour HEK293T Protein-Complementation Assay for Estrogen Receptor-alpha/-beta Homodimer (AID 2283356);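 also: heteromer of ER alpha and ER beta binding domains; hits raise reporter fluorescence and both agonists and antagonists give an increase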
Outline: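 Heterodimerisation of ERα (aa 310-547) and ERβ (aa 263-489) ligand binding domains was tracked as fluorescence gain in stably transfected HEK293T cells following 24 h dosing, normalised to DMSO controls.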

[9] = target: Estrogen receptor beta (Homo sapiens) (UniProt Q92731); experiment: OT_ER_ERbERb_0480: Odyssey Thera (OT) 8-hour HEK293T Protein-Complementation Assay for Estrogen Receptor-beta/-beta Homodimer (AID 2283357);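 also: active means signal gain over DMSO baseline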
Outline: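 Cells (HEK293T, stable ER-beta LBD PCA pair) are treated 8 hours, fixed and Draq5-stained; signal is fluorescence intensity increase relative to vehicle, fitted in the gain direction.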

[10] = target: bovine Estrogen Receptor (ER), ESR1 (gene 407238) (UniProt P49884); experiment: NVS_NR_bER: NovaScreen (NVS) Nuclear Receptor Binding Assay for bovine Estrogen Receptor (ER) (AID 2283345);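 also: actives lower the bound radioligand count which means they displace the ER ligand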
Outline: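 Displacement of a radioligand from estrogen receptor in bovine uterine membrane preparations; scintillation signal taken at 18 hours, DMSO as baseline. Single-concentration duplicates (25 uM) preceded concentration-response follow-up of actives.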

[11] = target: Androgen Receptor/SRC-1 Co-activator, AR (gene 367) (UniProt P10275); experiment: OT_AR_ARSRC1_0960: Odyssey Thera (OT) 16-hour HEK293T Protein-Complementation Assay for Androgen Receptor/SRC-1 Co-activator (AID 2283353);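 also: actives raise the signal above DMSO so potency reflects increased AR and SRC-1 complex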
Outline: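 HEK293T cells stably expressing AR and SRC-1 fused to Venus YFP fragments, imaged 16 h after dosing. Nuclear/cytoplasmic fluorescence ratio at 488 nm from at least 400 cells per image; gain of signal relative to DMSO.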

[12] = target: Nuclear receptor subfamily 1 group I member 2 (Homo sapiens) (UniProt O75469); experiment: NVS_NR_hPXR: NovaScreen (NVS) Nuclear Receptor Binding Assay for human Pregnane X Receptor (PXR) (AID 2283365);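 also: a drop in FRET signal versus DMSO baseline means the compound binds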
Outline: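 Binding was measured by time-resolved fluorescence resonance energy transfer after a 2 h exposure of extracted human PXR protein without cells. Compounds were first tested at 25 uM in duplicate, with concentration series for actives; DMSO defined baseline.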

[13] = target: rat Androgen Receptor (AR), Ar (gene 24208) (UniProt P15207); experiment: NVS_NR_rAR: NovaScreen (NVS) Nuclear Receptor Binding Assay for rat Androgen Receptor (AR) (AID 2283366)
Outline: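 Cell-free radioligand binding on extracts of prostate from testosterone-pretreated rats, read by filter-based scintillation counting 18 h after dosing. Loss of bound signal fitted positively versus DMSO; primary screen in duplicate at 25 uM, actives followed up in concentration series.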

[14] = target: Estrogen receptor (Homo sapiens) (UniProt P03372); experiment: OT_ER_ERaERa_0480: Odyssey Thera (OT) 8-hour HEK293T Protein-Complementation Assay for Estrogen Receptor-alpha/-alpha Homodimer (AID 2283351);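 also: rise in fluorescence from reassembled reporter fragments on ERα LBD homodimer in nucleus or whole cell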
Outline: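 The readout is complementation of fragments fused to the human ER alpha ligand-binding domain (aa 310-547), stably expressed in HEK293T cells. After 8 h of exposure, the increase in nuclear/cytoplasmic fluorescence was measured by laser scanning cytometry and fitted relative to DMSO.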

Sequence of bovine Estrogen Receptor (ER), ESR1 (gene 407238) (P49884 whole entry, looked up): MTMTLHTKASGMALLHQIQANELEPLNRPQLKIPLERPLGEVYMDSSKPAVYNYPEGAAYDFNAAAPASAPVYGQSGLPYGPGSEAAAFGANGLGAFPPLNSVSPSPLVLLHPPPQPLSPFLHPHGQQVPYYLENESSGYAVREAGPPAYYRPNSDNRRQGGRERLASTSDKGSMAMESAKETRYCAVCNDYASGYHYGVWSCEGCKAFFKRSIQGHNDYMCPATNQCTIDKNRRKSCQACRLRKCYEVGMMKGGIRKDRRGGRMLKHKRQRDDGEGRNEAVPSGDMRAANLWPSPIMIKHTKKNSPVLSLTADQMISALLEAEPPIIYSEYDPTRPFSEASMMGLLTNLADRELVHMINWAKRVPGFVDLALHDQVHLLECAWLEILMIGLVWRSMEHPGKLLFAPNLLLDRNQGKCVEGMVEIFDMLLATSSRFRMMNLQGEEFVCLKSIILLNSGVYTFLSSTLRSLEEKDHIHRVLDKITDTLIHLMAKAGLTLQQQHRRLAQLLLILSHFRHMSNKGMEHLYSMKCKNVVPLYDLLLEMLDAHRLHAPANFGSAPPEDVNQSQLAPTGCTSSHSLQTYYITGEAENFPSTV
Sequence of human Peroxisome Proliferator-activated Receptor alpha (PPARa), PPARA (gene 5465) (Q07869 whole entry, looked up): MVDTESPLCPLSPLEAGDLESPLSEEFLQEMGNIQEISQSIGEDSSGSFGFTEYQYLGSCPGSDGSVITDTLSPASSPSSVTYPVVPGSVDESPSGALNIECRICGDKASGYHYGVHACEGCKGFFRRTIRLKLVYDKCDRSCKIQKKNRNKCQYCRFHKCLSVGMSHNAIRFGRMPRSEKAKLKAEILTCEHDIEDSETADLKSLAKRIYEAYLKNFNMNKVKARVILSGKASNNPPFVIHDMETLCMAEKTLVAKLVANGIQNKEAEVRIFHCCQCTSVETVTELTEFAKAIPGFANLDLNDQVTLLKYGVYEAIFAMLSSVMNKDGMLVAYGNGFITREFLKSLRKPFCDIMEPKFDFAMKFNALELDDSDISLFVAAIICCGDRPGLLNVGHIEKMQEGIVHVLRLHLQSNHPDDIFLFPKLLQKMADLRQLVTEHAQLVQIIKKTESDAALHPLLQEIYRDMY
Sequence of human Constitutive Androstane Receptor (CAR), NR1I3 (gene 9970) (Q14994 whole entry, looked up): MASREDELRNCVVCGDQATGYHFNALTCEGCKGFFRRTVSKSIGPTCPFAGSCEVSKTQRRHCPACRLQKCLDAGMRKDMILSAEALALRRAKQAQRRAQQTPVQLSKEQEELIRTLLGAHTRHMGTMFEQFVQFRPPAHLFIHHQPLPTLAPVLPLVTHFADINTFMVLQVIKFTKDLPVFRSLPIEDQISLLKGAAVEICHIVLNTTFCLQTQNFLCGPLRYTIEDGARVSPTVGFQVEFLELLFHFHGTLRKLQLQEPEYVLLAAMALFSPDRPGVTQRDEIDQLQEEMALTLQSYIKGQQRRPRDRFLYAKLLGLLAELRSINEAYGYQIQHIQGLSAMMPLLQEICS
Sequence of Nuclear receptor subfamily 1 group I member 2 (Homo sapiens) (O75469 whole entry, looked up): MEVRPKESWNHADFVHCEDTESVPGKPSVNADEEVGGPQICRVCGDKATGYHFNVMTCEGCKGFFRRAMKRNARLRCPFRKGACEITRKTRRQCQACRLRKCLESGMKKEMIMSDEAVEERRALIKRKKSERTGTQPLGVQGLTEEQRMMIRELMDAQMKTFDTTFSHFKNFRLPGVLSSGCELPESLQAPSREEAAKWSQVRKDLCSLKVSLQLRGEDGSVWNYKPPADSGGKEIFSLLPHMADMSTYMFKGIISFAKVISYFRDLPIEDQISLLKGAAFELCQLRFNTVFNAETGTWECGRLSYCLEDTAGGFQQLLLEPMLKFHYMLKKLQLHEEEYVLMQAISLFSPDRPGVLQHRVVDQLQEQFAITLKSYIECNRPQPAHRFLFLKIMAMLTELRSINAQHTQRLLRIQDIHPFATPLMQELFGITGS
Sequence of PGR (gene 5241) (P06401 whole entry, looked up): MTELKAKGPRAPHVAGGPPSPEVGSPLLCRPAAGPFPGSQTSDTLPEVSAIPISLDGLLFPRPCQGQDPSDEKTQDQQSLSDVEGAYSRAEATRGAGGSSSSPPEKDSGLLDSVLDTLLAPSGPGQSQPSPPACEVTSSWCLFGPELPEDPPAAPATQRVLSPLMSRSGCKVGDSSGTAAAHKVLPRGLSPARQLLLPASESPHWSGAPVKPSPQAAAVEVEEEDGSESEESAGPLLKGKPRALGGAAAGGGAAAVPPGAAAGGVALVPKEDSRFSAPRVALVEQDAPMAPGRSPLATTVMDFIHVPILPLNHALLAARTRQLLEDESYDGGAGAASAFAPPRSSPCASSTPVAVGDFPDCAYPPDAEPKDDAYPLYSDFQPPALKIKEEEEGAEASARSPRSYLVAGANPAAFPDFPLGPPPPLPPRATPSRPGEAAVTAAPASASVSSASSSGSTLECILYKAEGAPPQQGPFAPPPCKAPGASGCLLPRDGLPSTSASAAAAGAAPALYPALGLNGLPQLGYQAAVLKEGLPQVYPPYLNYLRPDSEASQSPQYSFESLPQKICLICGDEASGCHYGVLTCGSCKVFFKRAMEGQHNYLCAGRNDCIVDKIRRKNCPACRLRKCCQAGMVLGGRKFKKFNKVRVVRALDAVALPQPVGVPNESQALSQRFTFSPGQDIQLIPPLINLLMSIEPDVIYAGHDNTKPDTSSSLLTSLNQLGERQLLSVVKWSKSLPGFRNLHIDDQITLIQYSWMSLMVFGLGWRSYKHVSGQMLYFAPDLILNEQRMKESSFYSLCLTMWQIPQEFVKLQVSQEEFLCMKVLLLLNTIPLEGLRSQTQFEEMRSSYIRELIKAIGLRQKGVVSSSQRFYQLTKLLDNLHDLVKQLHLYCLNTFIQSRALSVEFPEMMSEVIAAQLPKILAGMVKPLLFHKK
Sequence of rat Androgen Receptor (AR), Ar (gene 24208) (P15207 whole entry, looked up): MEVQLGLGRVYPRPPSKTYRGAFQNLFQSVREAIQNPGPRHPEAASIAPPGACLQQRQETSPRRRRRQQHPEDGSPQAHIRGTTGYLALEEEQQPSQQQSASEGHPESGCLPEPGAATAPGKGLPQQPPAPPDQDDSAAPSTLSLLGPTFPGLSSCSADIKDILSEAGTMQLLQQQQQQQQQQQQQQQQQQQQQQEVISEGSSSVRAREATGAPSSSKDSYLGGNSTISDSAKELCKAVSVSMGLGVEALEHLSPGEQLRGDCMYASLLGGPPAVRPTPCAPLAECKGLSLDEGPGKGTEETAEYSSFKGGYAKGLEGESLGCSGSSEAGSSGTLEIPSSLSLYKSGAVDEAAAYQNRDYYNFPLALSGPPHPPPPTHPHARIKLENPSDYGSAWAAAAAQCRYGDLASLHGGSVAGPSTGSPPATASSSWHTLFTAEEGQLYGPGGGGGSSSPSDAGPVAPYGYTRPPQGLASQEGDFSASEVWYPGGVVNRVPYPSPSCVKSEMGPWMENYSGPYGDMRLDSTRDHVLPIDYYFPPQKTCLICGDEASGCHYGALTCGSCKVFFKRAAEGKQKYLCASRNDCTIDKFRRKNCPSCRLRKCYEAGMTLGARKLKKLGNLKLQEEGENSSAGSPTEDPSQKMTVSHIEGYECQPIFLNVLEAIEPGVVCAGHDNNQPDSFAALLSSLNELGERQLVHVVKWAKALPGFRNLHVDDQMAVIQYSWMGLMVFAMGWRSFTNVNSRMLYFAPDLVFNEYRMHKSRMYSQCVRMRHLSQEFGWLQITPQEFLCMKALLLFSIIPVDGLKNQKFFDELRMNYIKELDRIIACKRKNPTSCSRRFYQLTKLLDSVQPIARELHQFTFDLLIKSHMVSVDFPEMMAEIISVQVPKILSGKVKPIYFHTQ
Sequence of Glucocorticoid receptor (Homo sapiens) (P04150 whole entry, looked up): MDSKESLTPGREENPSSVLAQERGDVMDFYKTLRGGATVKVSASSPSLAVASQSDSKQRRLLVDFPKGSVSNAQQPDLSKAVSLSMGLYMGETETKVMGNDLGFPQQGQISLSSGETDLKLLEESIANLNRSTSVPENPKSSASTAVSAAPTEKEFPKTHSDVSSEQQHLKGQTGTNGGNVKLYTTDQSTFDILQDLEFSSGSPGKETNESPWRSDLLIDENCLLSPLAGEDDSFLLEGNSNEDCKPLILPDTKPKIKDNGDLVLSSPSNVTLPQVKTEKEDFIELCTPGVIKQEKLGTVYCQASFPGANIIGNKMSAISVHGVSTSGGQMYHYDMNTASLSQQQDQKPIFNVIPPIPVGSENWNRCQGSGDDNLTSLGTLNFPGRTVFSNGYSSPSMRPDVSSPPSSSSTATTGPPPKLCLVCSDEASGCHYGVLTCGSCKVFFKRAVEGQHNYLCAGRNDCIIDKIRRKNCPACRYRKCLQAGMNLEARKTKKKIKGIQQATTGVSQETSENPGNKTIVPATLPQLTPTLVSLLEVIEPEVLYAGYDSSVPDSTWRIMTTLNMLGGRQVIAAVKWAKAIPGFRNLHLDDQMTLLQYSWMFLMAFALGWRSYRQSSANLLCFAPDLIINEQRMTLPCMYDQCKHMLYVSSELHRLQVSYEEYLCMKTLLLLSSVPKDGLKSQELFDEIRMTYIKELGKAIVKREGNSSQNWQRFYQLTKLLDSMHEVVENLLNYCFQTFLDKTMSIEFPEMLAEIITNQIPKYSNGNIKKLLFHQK
Sequence of human Adenosine Transporter (Adot), SLC29A1 (gene 2030) (Q99808 whole entry, looked up): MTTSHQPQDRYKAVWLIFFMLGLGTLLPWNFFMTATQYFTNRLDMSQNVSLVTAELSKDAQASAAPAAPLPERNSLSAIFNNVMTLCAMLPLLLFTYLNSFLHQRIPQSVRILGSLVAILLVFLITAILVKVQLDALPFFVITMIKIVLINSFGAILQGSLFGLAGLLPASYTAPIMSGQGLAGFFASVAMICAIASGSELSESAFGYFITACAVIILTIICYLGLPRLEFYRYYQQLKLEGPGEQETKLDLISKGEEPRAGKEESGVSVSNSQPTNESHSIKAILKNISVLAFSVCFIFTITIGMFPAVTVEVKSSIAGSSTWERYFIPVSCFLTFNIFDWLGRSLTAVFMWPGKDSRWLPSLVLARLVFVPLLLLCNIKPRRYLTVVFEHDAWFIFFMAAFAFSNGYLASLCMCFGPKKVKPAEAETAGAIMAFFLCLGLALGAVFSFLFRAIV

Q: Which results are given for `CC/C(=C(/CC)c1ccc(O)cc1)c1ccc(O)cc1`?
A: AC50 [1]: 12.6 µM (active); outcome [1]: inactive; outcome [2]: inactive; outcome (PGR (gene 5241)): inactive; AC50 [3]: 177 nM (active) and 162 nM (active) and 1.27 µM (active); AC50 [4]: 17.6 µM (active)

Q: Which results are given for `CC1=CC(=O)/C(=C(/C)O)C(=O)O1`?
A: outcome [5]: inactive; outcome [6]: inactive; outcome [7]: inactive; outcome [8]: inactive; outcome [9]: inactive; outcome (PGR (gene 5241)): inactive

Q: Which outcome [10] does the source give for `CCCCCc1ccc(N)cc1` here?
A: inactive

Q: And the outcome [1]?
A: inactive

Q: And the outcome [6]?
A: inactive

Q: What about the AC50 [7] of the same compound?
A: 46.8 µM (active) and 40 µM (active) and 53.9 µM (active)

Q: And the outcome [7]?
A: inactive

Q: And the AC50 [8]?
A: 18.9 µM (active) and 27.8 µM (active) and 42.5 µM (active)

Q: What about the outcome [8] of the same compound?
A: inactive

Q: And the AC50 [9]?
A: 65.3 µM (active) and 55.7 µM (active) and 56.6 µM (active)

Q: What about the outcome [9] of the same compound?
A: inactive

Q: Which results are given for `NCc1cccc(C2CCN(C(=O)c3ccc(C#Cc4ccccc4F)o3)CC2)c1`?
A: AC50 [1]: 32.6 µM (active); outcome [6]: inactive; AC50 [11]: 14.6 µM (active); outcome [9]: inactive; AC50 [2]: 40.8 µM (active); outcome (PGR (gene 5241)): inactive; AC50 [3]: 7.56 µM (active); AC50 [12]: 7.85 µM (active); AC50 [13]: 15.4 µM (active); AC50 [4]: 25 µM (active)

Q: `CCCCOC(=O)c1ccc(O)cc1` was tested. Which outcome [1] did it give?
A: inactive

Q: What about the outcome [11] of the same compound?
A: inactive

Q: What about the AC50 [9] of the same compound?
A: 4.69 µM (active) and 5.25 µM (active) and 5.52 µM (active)

Q: What about the outcome [2] of the same compound?
A: inactive

Q: What about the outcome (PGR (gene 5241)) of the same compound?
A: inactive

Q: And the outcome [3]?
A: inactive

Q: And the outcome [12]?
A: inactive

Q: What about the outcome [13] of the same compound?
A: inactive

Q: For `CC(C)(C)c1cc(/C=C2\SC(N)=NC2=O)cc(C(C)(C)C)c1O`, which outcome [10] is on record?
A: inactive

Q: What about the AC50 [1] of the same compound?
A: 33.9 µM (active)

Q: What about the outcome [6] of the same compound?
A: inactive

Q: What about the outcome [14] of the same compound?
A: inactive

Q: And the outcome (PGR (gene 5241))?
A: inactive

Q: For `Clc1cc(Cl)c2c(c1)N=C1CCCCCN1C2`, which outcome [5] is on record?
A: inactive

Q: What about the outcome [6] of the same compound?
A: inactive

Q: What about the outcome [2] of the same compound?
A: inactive

Q: What about the outcome (PGR (gene 5241)) of the same compound?
A: inactive

Q: How did the AC50 [1] turn out when `COc1ccc2cc(S(=O)(=O)N[C@H](CC(=O)N[C@H](Cc3ccc(CN4[C@H](C)CCC[C@@H]4C)cc3)C(=O)N(C)C(C)C)c3ccc4c(c3)OCO4)ccc2c1` was run?
A: 10.8 µM (active)

Q: And the outcome [6]?
A: inactive

Q: What about the outcome [3] of the same compound?
A: inactive

Q: What about the AC50 [4] of the same compound?
A: 9.24 µM (active)

Q: Which outcome [10] does the source give for `Clc1ccccc1C(c1ccccc1)(c1ccccc1)n1ccnc1` here?
A: inactive

Q: And the outcome [6]?
A: inactive

Q: What about the outcome [8] of the same compound?
A: inactive

Q: What about the outcome [9] of the same compound?
A: inactive

Q: And the AC50 [3]?
A: 0.7 µM (active)

Q: What about the outcome [12] of the same compound?
A: inactive

Q: What does the source list for `Cc1oc2c(NC(=O)c3c(Cl)cccc3Cl)cccc2c1C(C)(C)O`?
A: AC50 [5]: 34.6 µM (active); outcome [1]: inactive; outcome [6]: inactive; AC50 [4]: 25 µM (active)

Q: Which outcome [5] does the source give for `CC(C)(C)c1csc(-c2cc3cc(OCc4ccccc4CC(=O)O)ccc3o2)n1` here?
A: inactive

Q: And the outcome [6]?
A: inactive

Q: And the outcome [7]?
A: inactive

Q: What about the outcome [8] of the same compound?
A: inactive

Q: What about the outcome [9] of the same compound?
A: inactive

Q: `CC[C@H](NC(=O)c1cc(F)ccc1NS(=O)(=O)c1cccc2cccnc12)c1ccccc1` was tested. Which outcome [10] did it give?
A: inactive

Q: What about the outcome [6] of the same compound?
A: inactive

Q: What about the outcome [14] of the same compound?
A: inactive

Q: What about the outcome [7] of the same compound?
A: inactive

Q: And the outcome [8]?
A: inactive

Q: What about the outcome [9] of the same compound?
A: inactive
